Assay results published in PubChem BioAssay (NCI).
About 83,000 compounds went through this panel and 20% of them were active in at least one assay; those are over-represented in the sample as a whole.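 The test compound was applied at a single concentration to cells in 96-well plates for 48 hours, and percent growth was recorded.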 Values without a mark were called inactive. Calls of active or inactive are those of the source. Rule for the calls: active = growth percent below 10; inactive = the rest.

System: MALME-3M melanoma
Test: NCI-60 one-dose screen, 48 h (100 = growth as untreated, 0 = no growth, -100 = all killed)
Conditions: 10 µM unless noted

| SMILES | growth |
| --- | --- |
| COc1ccccc1-c1ccc2c(N)c(C(=O)c3ccc4c(c3)OCO4)sc2n1 | 48.2% |
| CC(=O)C1=C(O)C=C2Oc3c(C(=O)/C=C/c4cc(C(F)(F)F)cc(C(F)(F)F)c4)c(O)c(C)c(O)c3[C@]2(C)C1=O | -65.6% (active) |
| CC/C=C\C[C@H](O)C/C=C1/C(=O)C=C[C@@H]1C/C=C\CCCC(=O)NC(C)C | -4.08% (active) |
| COc1ccc(C(=O)c2sc3nc4c(cc3c2N)CCCC4)cc1OC | 63% |
| CS(CCCCN=C=S)=NC(=O)c1c(F)c(F)c(F)c(F)c1F (stereo not drawn) | 44.8% |
| COc1ccc(-c2c(C)noc2-c2ccc(O)cc2O)cc1 | 103% |
| COc1ccc(C(=O)c2sc3nc(-c4ccccc4OC)ccc3c2N)cc1OC | 90.6% |
| NC1=CC(=O)C(=O)c2ccccc21 | 45.7% |
| COc1ccc(C(=O)c2sc3nc4c(c(C(F)(F)F)c3c2N)CN(C(C)=O)CC4)cc1OC | 88% |
| COc1cc(C(=O)/C=C/c2c(C)n([O-])c3ccc(C)cc3[n+]2=O)cc(OC)c1OC | 83.8% |
| COc1cc(C2C(C(=O)c3cccs3)=C(O)C(=O)N2CCN2CCOCC2)cc(OC)c1OC (stereo not drawn) | 107% |
| COC(=O)C12C3C(=O)N(c4ccc(OC)cc4)C(=O)C3C(c3cn(-c4ccccc4)nc3C)N1[C@H](c1cn(-c3ccccc3)nc1C)[C@@H]1C(=O)N(c3ccc(OC)cc3)C(=O)[C@@H]12 (stereo partly drawn) | 108% |
| COc1cc(C2CC(=O)Nc3c2cnn3Cc2ccco2)cc2c1OCCO2 (stereo not drawn) | 102% |
